Bioassay records deposited in PubChem by Center for Chemical Genomics, University of Michigan.
Shown is part of a subset that was picked to be rich in hits.
Dicer inh – inhibitors of human Dicer processing of pre-microRNA; Q9UPY3; cat-ELCCA pre-miR-21 Dicer processing, chemiluminescence; stronger effect = higher value; z-score at 25 µM; hit rate 6% among 47,000; AID 1347074; in the data active = z-score above about 3, passing the limit was not always enough;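 also: plate controls were vehicle for no effect and no enzyme for full effect; higher signal means more uncleaved substrate so more Dicer inhibition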
Target sequence (Q9UPY3 whole entry, looked up): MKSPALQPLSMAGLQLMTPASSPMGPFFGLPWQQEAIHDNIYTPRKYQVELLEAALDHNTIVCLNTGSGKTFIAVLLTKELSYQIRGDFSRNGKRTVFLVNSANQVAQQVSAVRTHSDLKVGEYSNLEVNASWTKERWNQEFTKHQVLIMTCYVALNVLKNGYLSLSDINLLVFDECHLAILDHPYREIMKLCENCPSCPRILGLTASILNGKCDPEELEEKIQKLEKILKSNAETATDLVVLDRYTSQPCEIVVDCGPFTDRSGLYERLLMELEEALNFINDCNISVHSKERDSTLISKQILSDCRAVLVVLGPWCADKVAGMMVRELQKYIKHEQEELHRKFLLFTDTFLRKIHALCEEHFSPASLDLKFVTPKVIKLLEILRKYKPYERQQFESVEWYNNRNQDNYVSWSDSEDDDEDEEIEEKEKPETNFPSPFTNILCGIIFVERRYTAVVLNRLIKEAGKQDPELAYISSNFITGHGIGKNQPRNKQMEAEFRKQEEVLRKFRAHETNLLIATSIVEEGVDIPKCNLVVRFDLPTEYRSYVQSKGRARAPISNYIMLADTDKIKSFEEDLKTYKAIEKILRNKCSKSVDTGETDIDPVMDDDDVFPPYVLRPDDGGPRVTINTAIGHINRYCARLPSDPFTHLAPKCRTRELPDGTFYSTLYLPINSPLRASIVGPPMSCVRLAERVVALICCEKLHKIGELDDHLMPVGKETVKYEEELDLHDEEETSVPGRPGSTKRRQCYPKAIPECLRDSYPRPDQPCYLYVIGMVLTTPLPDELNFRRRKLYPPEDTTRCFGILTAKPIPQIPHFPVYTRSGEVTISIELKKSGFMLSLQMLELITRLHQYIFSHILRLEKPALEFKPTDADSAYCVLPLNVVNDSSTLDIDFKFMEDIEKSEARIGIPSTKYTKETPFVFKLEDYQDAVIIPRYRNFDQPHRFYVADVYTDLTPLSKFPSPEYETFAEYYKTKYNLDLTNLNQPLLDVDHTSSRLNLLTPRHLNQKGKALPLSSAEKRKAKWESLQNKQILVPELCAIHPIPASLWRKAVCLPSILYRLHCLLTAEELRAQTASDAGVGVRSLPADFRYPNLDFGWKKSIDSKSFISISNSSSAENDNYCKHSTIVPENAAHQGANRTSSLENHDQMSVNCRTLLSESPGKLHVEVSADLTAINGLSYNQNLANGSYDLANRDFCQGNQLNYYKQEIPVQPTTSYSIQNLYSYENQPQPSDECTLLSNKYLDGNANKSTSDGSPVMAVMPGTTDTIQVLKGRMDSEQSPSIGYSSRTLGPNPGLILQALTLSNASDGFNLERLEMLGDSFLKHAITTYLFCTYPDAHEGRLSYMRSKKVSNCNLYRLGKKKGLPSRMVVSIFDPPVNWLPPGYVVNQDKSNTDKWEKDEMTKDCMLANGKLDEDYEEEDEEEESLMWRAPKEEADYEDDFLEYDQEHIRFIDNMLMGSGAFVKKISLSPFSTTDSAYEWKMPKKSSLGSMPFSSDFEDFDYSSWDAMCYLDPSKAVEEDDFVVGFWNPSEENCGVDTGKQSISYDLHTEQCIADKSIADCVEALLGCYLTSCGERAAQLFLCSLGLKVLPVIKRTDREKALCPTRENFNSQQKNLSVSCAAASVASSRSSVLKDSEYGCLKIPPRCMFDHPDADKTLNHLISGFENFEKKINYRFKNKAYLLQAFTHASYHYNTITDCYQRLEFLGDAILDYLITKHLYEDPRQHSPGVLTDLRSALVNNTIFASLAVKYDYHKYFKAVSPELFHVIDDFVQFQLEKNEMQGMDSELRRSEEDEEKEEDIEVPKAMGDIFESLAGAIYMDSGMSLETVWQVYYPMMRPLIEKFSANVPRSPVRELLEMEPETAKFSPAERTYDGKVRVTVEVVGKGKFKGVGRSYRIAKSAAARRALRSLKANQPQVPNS
* = called active by the depositor.

SMILES	Dicer inh
Cc1csc2c(N3CCSCC3)ncnc12	-1.2
C=CCN1C(=O)C2(/C(=C(/O)c3ccc(Cl)cc3)C(=O)C(=O)N2CCCOC)c2ccccc21 (stereo not drawn)	3.4*
CCCCCCC(=O)Oc1ccc(N2C(=O)CCC2=O)cc1	1.4
COc1ccc(C(Nc2ccccn2)c2ccc3ccc(C)nc3c2O)cc1OC (stereo not drawn)	0.29
O=S(=O)(O)c1ccc2nc(-c3ccccc3)[nH]c2c1	0.87
Cc1cc(C)c(C(=O)CC2(O)C(=O)Nc3ccc(Cl)cc32)c(C)c1 (stereo not drawn)	4.6*
O=C(O)c1cnc2sc3ccccc3n2c1=O	1.5
O=c1c2c(nc(NCCCO)n1-c1ccccc1)-c1ccccc1CC21CCCCC1	4.3*
Oc1ccc2ncccc2c1C(Nc1ccccn1)c1ccccc1F (stereo not drawn)	1.4
Cn1[nH]c(=O)cc1C(=O)N/N=C/c1ccccc1	3.1*
COc1ccc(Br)cc1C1Nc2ccccc2-c2nnc(SC)nc2O1 (stereo not drawn)	0.68
O=C(c1nn2c(C(F)(F)F)cc(-c3ccccc3)nc2c1Cl)N1CCOCC1	-0.1
COC(=O)C1=C(C)NC2=C(C(=O)c3ccccc32)C1c1ccccc1Cl (stereo not drawn)	-1
COc1ccccc1NC(=S)NNC(=O)NNC(=S)Nc1ccccc1OC	4.4*
O=C1NCCN1CCNC(=S)NC1CC1	-2.4
CN(C)/C=C1/N=C(c2ccccc2)OC1=O	1.1
O=C1OC(c2ccccc2)=N/C1=C\c1ccc(/C=C2\N=C(c3ccccc3)OC2=O)cc1	-0.88
CCc1nnc2c3c4c(sc3ncn12)CC(C)CC4 (stereo not drawn)	-0.79
COc1ccc(C2CC(=O)c3cnc(N4CCN(Cc5ccc6c(c5)OCO6)CC4)nc3C2)cc1 (stereo not drawn)	1
Cc1c(NC(=O)Nc2ccccc2)sc2nc(-c3ccc(Cl)cc3)nn12	-2.3
COc1ccc(CCNC(C#N)c2ccco2)cc1OC (stereo not drawn)	-1
Cc1cc(C2(c3ccc(N)c(C)c3)CCCCC2)ccc1N	3.1*
COC(=O)c1ccc(S(=O)(=O)NCc2ccc3c(c2)OCO3)n1C	6.1
CCOc1ccc2c(c1)-c1c(sn(-c3ccccc3OC)c1=S)C(C)(C)N2	0.92
Nc1ccc2nc(-c3ccc(-c4nc5ccc(N)cc5[nH]4)cc3)[nH]c2c1	0.33
SMILES	Dicer inh
CCOC(=O)c1c(C)oc2ccc(O)c(CN(C)C)c12	4*
COc1ccc(Nc2nc(Cl)nc(Nc3ccc(OC)cc3)n2)cc1	-0.67
CC1(C)C=Cc2cc(/C(N)=N/OC(=O)Nc3ccc(Cl)cc3Cl)ccc2O1	-0.61
O=c1[nH]c2ccsc2c(=O)n1CCO	3.2*
C=CCN1C(=O)C(O)(CC(=O)c2ccc3c(c2)OCO3)c2ccccc21 (stereo not drawn)	4.3*
Cc1ccc(-c2nnc(Nc3ccc(O)cc3)c3ccccc23)cc1S(=O)(=O)N(C)C	2.4
CSc1nc(N)c(C#N)n1Cc1ccco1	1.1
Cc1nc(-c2ccc(-c3cccs3)s2)sc1-c1ccnn1C(=O)c1cccc(C(F)(F)F)c1	0.8
Cc1nnc(N2C(=O)C(O)=C(C(=O)c3cccs3)C2c2ccc(C(C)C)cc2)s1 (stereo not drawn)	0.33
O=c1oc(-c2cccs2)nc2ccccc12	-0.19
Cn1c(SCC(=O)c2c[nH]c3ccccc23)nnc1C1CCCCC1	2
c1ccc(-c2c(-c3ccccc3)n(Cc3ccco3)c3ncn4nc(-c5ccco5)nc4c23)cc1	5.6*
CNC(=O)NNC(=O)c1sc(SC)c2c1CCC=C2	-0.33
O=c1c2ccccc2nc(SCc2c(F)cccc2Cl)n1-c1cccnc1	-1.1
CC1=CC(C)(C)N(C(=O)Nc2ccccc2)c2c(C)cc(C)cc21	1.5
CCCCNC(=O)C(=O)NCC1CCCO1 (stereo not drawn)	0.04
COc1ccc(C2=NN(C(=O)CCCC(=O)O)C(c3ccc(Cl)cc3)C2)cc1OC (stereo not drawn)	-1
COC(=O)C1=C(C)Nc2nc3ccccc3n2C1c1sccc1C (stereo not drawn)	-0.1
CCn1c2ccccc2c2cc(CN3CCN(S(C)(=O)=O)CC3)ccc21	5.4*
Cn1ncc(Br)c1NC(=O)c1ccc(Cl)cc1	0.13
Cc1ccc(-c2noc(CSc3nc(N)cc(=O)[nH]3)n2)cc1	1.2
COC(=O)c1ccc(CN2C(=O)C(=O)c3ccccc32)o1	3.7*
O=C(Nc1ccc(F)cc1F)N1CCN(Cc2ccccc2)CC1	3*
C=CCOc1ccc(/C(O)=C2/C(=O)C(=O)N(CCOC)C23C(=O)N(CC)c2ccccc23)cc1C (stereo not drawn)	6*
Cc1ccc2[nH]c3c(N4CCCCC4)ncnc3c2c1	2.9
SMILES	Dicer inh
O=S(=O)(Nc1nc(-c2ccc(Cl)cc2Cl)cs1)c1ccc(Cl)cc1	10
COc1ccc(C(OCC(O)Cn2cnc3c2c(=O)n(C)c(=O)n3C)(c2ccccc2)c2ccc(OC)cc2)cc1 (stereo not drawn)	1.9
Cc1ccc(/C(O)=C2/C(=O)C(=O)N(CCN(C)C)C23C(=O)N(C)c2ccccc23)cc1 (stereo not drawn)	1.6
NNC(=O)c1cn2cc(C(F)(F)F)cc(Cl)c2n1	4.8*
Nc1c(C(=O)Nc2ccccc2)sc2nc3c(c(-c4cccnc4)c12)CCC3	3.8
O=C1CC(c2cccc(Cl)c2)c2c(n[nH]c2-c2ccccc2)N1 (stereo not drawn)	0.47
CCOC(=O)COc1ccc2c(=O)c(Oc3ccccc3Br)c(C(F)(F)F)oc2c1	2
COc1ccc(CN2COc3ccc(F)cc3C2)cc1	0.47
CCOc1ccccc1C1C(C#N)=C2N=C(N)c3ccccc3N2C2=C1C(=O)CC(C)(C)C2 (stereo not drawn)	1.3
COc1ccc(NC(=O)c2cnn3c2NC(c2cccs2)CC3C(F)(F)F)cc1OC (stereo not drawn)	1.4
O=C(O)C1c2ccccc2Oc2ccccc21	0.95
CC1(C(=O)O)Cc2ccccc2C(=O)O1 (stereo not drawn)	3.9*
CC(C)c1cc(Br)c(NC(=O)NCCN2CCN(c3nccc(C(F)(F)F)n3)CC2)c(Br)c1	0.8
COc1cccc(C2Sc3ccccc3NC3=C2C(=O)c2ccccc23)c1 (stereo not drawn)	-0.15
CCCN1C(=O)C(O)(CC(=O)c2c(C)n[nH]c2C)c2ccccc21 (stereo not drawn)	0.2
CCCNC(=O)Nc1n[nH]c(Nc2ccc(Cl)cc2)n1	2.4
Cn1nc(-c2ccc(Br)s2)c(Br)c1C(F)(F)F	45*
CCOC(CN(C(=O)c1ccc(C(F)(F)F)cc1)c1ccc(F)cc1)OCC	-1.1
CCOC(=O)COc1ccc2c(=O)c(Oc3ccc(OC)cc3)coc2c1	0.03
NNC(=O)c1ccc(Oc2ccc(C3SCCS3)cc2)o1	1.9
O=C(CN1CCN(c2ccccc2)CC1)Nc1c2c(nc3ccccc13)CCC2	1.1
Cc1c(C)c(C)c(NC(=O)/C=C/C(=O)O)c(NC(=O)/C=C/C(=O)O)c1C	-1.4
COc1ccc(C2CC(=O)c3cnc(NC4OC(=O)c5ccccc54)nc3C2)cc1OC (stereo not drawn)	-1.3
Fc1ccc(CN2CCN(C3CCCCC3)CC2)cc1	-0.45
N#Cc1c(NC(=O)c2ccc(Br)cc2)sc2c1CCCC2	-1.1
SMILES	Dicer inh
Cc1cc(F)ccc1S(=O)(=O)Nc1ccc2oc(C)c(C(=O)OC(C)C)c2c1	-0.11
Cc1cccc(C2=C([N+](=O)[O-])Sc3ccccc3N2)c1	1.4
O=C1CC(c2ccccc2)Sc2nc(-c3ccc(F)cc3)nn21 (stereo not drawn)	-0.47
CCCCCOc1ccc(C2c3c(oc4ccccc4c3=O)C(=O)N2c2nnc(C)s2)cc1OC (stereo not drawn)	-0.24
O=C(O)COCC(=O)Nc1cnccn1	1.4
COc1ccccc1N1CCN(Cc2ccc3ccccc3c2)CC1	1.9
Cc1c2c(=O)n(-c3ccccc3)[nH]c2cc(=O)n1Cc1cccnc1	0.96
O=C(O)CCC(NC(=O)c1cncc(Br)c1)C(=O)O (stereo not drawn)	-0.86
Clc1ccc(C2=NN3C(C2)c2ccccc2OC3c2ccncc2)cc1 (stereo not drawn)	6*
Cc1nn(C)c(Cl)c1S(=O)(=O)Nc1ccc(Oc2ccc(F)cc2)cc1	3.2*
Nc1ncnc(Nc2cc(C(F)(F)F)ccc2Cl)n1	1.6
Clc1cccc(Cl)c1CSc1ncc2ccccn12	1.2
CN1C(=O)C(O)(CC(=O)c2ccc(Cl)cc2)c2ccccc21 (stereo not drawn)	3.9*
NS(=O)(=O)c1cc(Cl)c(Oc2ccc([N+](=O)[O-])cc2)c(Cl)c1	-0.22
C=C(C)CSc1nc(=O)cc(N)n1-c1ccc(F)cc1	0.91
